# According to PubChem BioAssay (EPA / NIEHS):
# Results filed as inconclusive are left out. Some compounds were tested as several samples or in several runs, with calls that do not always agree. Active and inactive are the calls of the source. Rule for the calls, unless noted: active = hit-call score of the fitted dose curve at least 0.9, where 1 is the maximum; inconclusive = response in the unintended direction; inactive = score below 0.9.
# Key:
# [1] = TOX21_p53_BLA_p2_viability: Viability Assessment in the Tox21 HCT-116 p53 Agonism Beta-lactamase Assay, Phase 2 (AID 2283591);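 note: compound exposure lasted 16 h at 37 °C; actives lower the ATP signal meaning cytotoxicity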
# Procedure, shortened: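 HCT116 p53-bla cells, 4000/well, dosed after 5 h plating (217-fold dilution of DMSO stocks) and incubated 16 h at 37C. Viability taken as cellular ATP by CellTiter-Glo luminescence after 30 min RT; signal loss marks cytotoxicity.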
# [2] = TOX21_p53_BLA_p3_viability: Viability Assessment in the Tox21 HCT-116 p53 Agonism Beta-lactamase Assay, Phase 3 (AID 2283593);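 note: cells exposed to compound for 16 h before reading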
# Procedure, shortened: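 HCT116 cells, 4000/well, dosed 5 h after plating by pin transfer (217-fold dilution from DMSO stock) and incubated 16 h at 37C, 5% CO2. Viability read as ATP luminescence with CellTiter-Glo after 30 min at room temperature.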
# [3] = TOX21_p53_BLA_p4_viability: Viability Assessment in the Tox21 HCT-116 p53 Agonism Beta-lactamase Assay, Phase 4 (AID 2283597);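 note: hits lower the luminescence signal meaning cytotoxicity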
# Procedure, shortened: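 In this multiplexed secondary endpoint, HCT116 cells (4000 per well, compound at 5 h, 16 h treatment) received CellTiter-Glo after the beta-lactamase read. Luminescence after 30 min RT reflects ATP, and falling signal marks cytotoxicity.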
# [4] = target: Cellular tumor antigen p53 (Homo sapiens) (UniProt P04637); assay: TOX21_p53_BLA_p5_ratio: Tox21 HCT-116 p53 Agonism Beta-lactamase Assay, Ratio, Phase 5 (AID 2283599)
# Chain of Cellular tumor antigen p53 (Homo sapiens) (P04637 whole entry, looked up): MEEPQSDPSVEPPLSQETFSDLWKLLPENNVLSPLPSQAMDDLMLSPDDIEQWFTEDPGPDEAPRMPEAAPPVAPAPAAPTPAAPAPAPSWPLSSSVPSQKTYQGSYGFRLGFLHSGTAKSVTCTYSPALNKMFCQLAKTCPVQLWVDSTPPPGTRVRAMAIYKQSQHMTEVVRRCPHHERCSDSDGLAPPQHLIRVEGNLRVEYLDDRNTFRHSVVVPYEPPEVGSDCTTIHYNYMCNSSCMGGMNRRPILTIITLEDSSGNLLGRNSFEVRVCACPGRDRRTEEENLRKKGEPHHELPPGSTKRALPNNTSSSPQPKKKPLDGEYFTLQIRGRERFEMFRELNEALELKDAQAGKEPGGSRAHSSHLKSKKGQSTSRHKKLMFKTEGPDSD
# Procedure, shortened: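 HCT-116 p53-bla cells (4000/well) plated 5 h, dosed with compound (217-fold DMSO dilution) for 16 h at 37 C; CCF4-AM substrate 2 h at room temperature. Activity is the 460/530 nm emission ratio (405 nm excitation), fitted in gain-of-signal direction versus DMSO.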
# [5] = TOX21_p53_BLA_p5_viability: Viability Assessment in the Tox21 HCT-116 p53 Agonism Beta-lactamase Assay, Phase 5 (AID 2283600)
# Procedure, shortened: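 Here cell health was gauged by ATP levels in wells holding 4000 cells, each treated 16 h with DMSO-delivered compounds at 217-fold dilution; reduced luminescence marked toxicity.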
# [6] = target: Cellular tumor antigen p53 (Homo sapiens) (UniProt P04637); assay: TOX21_p53_BLA_p4_ratio: Tox21 HCT-116 p53 Agonism Beta-lactamase Assay, Ratio, Phase 4 (AID 2283601)
# Procedure, shortened: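 HCT-116 p53 beta-lactamase reporter cells (4000/well) preincubated 5 h, then compound (217-fold dilution of DMSO stock) for 16 h at 37C. CCF4-AM substrate added 2 h at room temperature; 460/530 nm emission ratio fitted upward versus DMSO.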
# [7] = target: Cellular tumor antigen p53 (Homo sapiens) (UniProt P04637); assay: TOX21_p53_BLA_p3_ratio: Tox21 HCT-116 p53 Agonism Beta-lactamase Assay, Ratio, Phase 3 (AID 2283596)
# Procedure, shortened: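 Cells were seeded at 4000/well, rested 5 h at 37C, then dosed with DMSO compound solutions (217-fold dilution) for 16 h. CCF4-AM substrate was loaded for 2 h at room temperature, and the 460/530 nm emission ratio was fitted for gain of signal versus DMSO.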
# [8] = CCTE_Harrill_HTTr_Viability_MCF7: CCTE's 6-hour Cell Viability Assessment for the High-Throughput Transcriptomics (HTTr) Platform, in MCF-7 cells cultured in DMEM + 10% fetal bovine serum, Harrill Lab (AID 2284010; active = hit-call score of the fitted dose curve at least 0.9, where 1 is the maximum; inactive = score below 0.9)
# Procedure, shortened: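 Eight-point concentration series, six-hour exposure. Propidium iodide exclusion imaged to assess membrane integrity as a cytotoxicity readout; bidirectional fitting was done with DMSO as negative control and activity baseline.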
# [9] = CCTE_Harrill_HTTr_Apoptosis_MCF7: CCTE's 6-hour Apoptosis Assessment for the High-Throughput Transcriptomics (HTTr) Platform, in MCF-7 cells cultured in DMEM + 10% fetal bovine serum, Harrill Lab (AID 2284011; active = hit-call score of the fitted dose curve at least 0.9, where 1 is the maximum; inactive = score below 0.9)
# Procedure, shortened: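 Apoptosis in MCF-7 cells grown in DMEM with 10% fetal bovine serum was scored after a six hour exposure by high content imaging of caspase-3/7 activation (CellEvent Caspase 3/7 Green), with DMSO serving as negative control and baseline.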
# [10] = CCTE_Harrill_HTTr_CellCount_MCF7: CCTE's Cell Proliferation Assessment for the High-Throughput Transcriptomics (HTTr) Platform, Harrill Lab (AID 2284012);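 note: count of Hoechst-stained nuclei per well by high-content imaging in MCF-7 cells; cells exposed to compound for six hours; intended direction is loss of nuclei count meaning fewer cells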
# Procedure, shortened: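 For this full-screen endpoint, MCF-7 cultures received eight compound dilutions for six hours. Well nuclei counts from Hoechst imaging were analyzed relative to DMSO.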
# [11] = TAMU_PeakParms_SingleDonor1434_Chronotropy: Texas A&M University (TAMU) 1.5-hr Human Induced Pluripotent Stem Cell (iPSC)-derived Cardiomyocytes Calcium (Ca+2) Flux Assay for Cardiotoxicity: Chronotropy (changes in peak frequency) (AID 2284217; active = hit-call score of the fitted dose curve at least 0.9, where 1 is the maximum; inactive = score below 0.9); details: actives raise or lower the signal
# Procedure, shortened: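 Beat frequency of single-donor iPSC cardiomyocytes was recorded through a calcium-sensitive dye 1.5 hours after exposure to four concentrations up to 100 uM. An EC05 point of departure was derived.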
# [12] = TAMU_HCS_1.5hr_SingleDonor1434_Cytotoxicity: Cytotoxicity Assessment using High-content Screening (HCS) Fluorescent Imaging for the Texas A&M University (TAMU) 1.5-hr Human Induced Pluripotent Stem Cell (iPSC)-derived Cardiotoxicity Assay (AID 2284234)
# Procedure, shortened: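 Nuclear counts from Hoechst 33342 imaging define cytotoxicity here, with EC10 (10% cell-count loss relative to DMSO) as point of departure. iPSC cardiomyocytes received 0.2-100 uM test chemical in 0.5% DMSO for 1.5 h at 37 C.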
# [13] = TAMU_PeakParms_SingleDonor1434_QT: Texas A&M University (TAMU) 1.5-hr Human Induced Pluripotent Stem Cell (iPSC)-derived Cardiomyocytes Calcium (Ca+2) Flux Assay for Cardiotoxicity: QT (decay-rise ratio) (AID 2284235)
# Procedure, shortened: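 Decay/rise ratio of calcium-flux fluorescence scored after 90 min exposure (37C) of donor 1434 iPSC cardiomyocytes to 0.2–100 uM (0.5% DMSO). Beat-cessation and severe-notch points removed; POD is EC05, a 5% rise over DMSO.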
# [14] = TAMU_PeakParms_SingleDonor1434_Asystole: Texas A&M University (TAMU) 1.5-hr Human Induced Pluripotent Stem Cell (iPSC)-derived Cardiomyocytes Calcium (Ca+2) Flux Assay for Cardiotoxicity: Asystole (quiescence of beating) (AID 2284328)
# Procedure, shortened: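 Donor 1434 iPSC-cardiomyocytes exposed 90 min at 37C, 5% CO2, to 0.2, 1, 10 and 100 uM in 0.5% DMSO. Ca2+ dye fluorescence gave average peak frequency; POD is EC95, a 95% beat-rate drop versus controls.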
structure (smiles),measurement,setting,value
Cc1ccccc1CNc1ncnc2c1ncn2[C@@H]1O[C@H](CO)[C@@H](O)[C@H]1O,outcome,[1],inactive
same,outcome,[2],inactive
same,outcome,[3],inactive
same,outcome,[4],inactive
same,outcome,[5],inactive
same,outcome,[6],inactive
CCC[C@H](N[C@@H](C)C(=O)N1[C@H](C(=O)O)C[C@@H]2CCCC[C@@H]21)C(=O)OCC,outcome,[1],inactive
same,outcome,[2],inactive
same,outcome,[7],inactive
same,outcome,[5],inactive
same,outcome,[6],inactive
same,outcome,[8],inactive
same,outcome,[9],inactive
same,outcome,[10],inactive
O=c1[nH]ncc2ccccc12,outcome,[1],inactive
same,outcome,[2],inactive
same,outcome,[3],inactive
same,outcome,[4],inactive
same,outcome,[6],inactive
Oc1cccc2cc3cccc(O)c3c(O)c12,outcome,[1],inactive
same,outcome,[2],inactive
same,outcome,[3],inactive
same,outcome,[4],inactive
same,outcome,[6],inactive
CCC(=O)OCC(=O)[C@@]1(OC(=O)CC)[C@@H](C)C[C@H]2[C@@H]3CCC4=CC(=O)C=C[C@]4(C)[C@@]3(F)[C@@H](O)C[C@@]21C,outcome,[1],inactive
same,outcome,[2],inactive
same,outcome,[3],inactive
same,outcome,[4],inactive
same,outcome,[6],inactive
NC12CC3CC(CC(C3)C1)C2,outcome,[1],inactive
same,outcome,[2],inactive
same,outcome,[3],inactive
same,outcome,[4],inactive
same,outcome,[5],inactive
same,outcome,[6],inactive
CCCCCCCCCCCCCCCCCCOCCO,outcome,[1],inactive
same,outcome,[2],inactive
same,outcome,[3],inactive
same,outcome,[4],inactive
same,outcome,[5],inactive
Cc1ccc(C2(O)CCN(CCCC(=O)c3ccc(F)cc3)CC2)cc1,outcome,[1],inactive
same,outcome,[2],inactive
same,outcome,[3],inactive
same,outcome,[4],inactive
same,outcome,[5],inactive
same,outcome,[6],inactive
COCCCOc1cc(C[C@@H](C[C@H](N)[C@@H](O)C[C@H](C(=O)NCC(C)(C)C(N)=O)C(C)C)C(C)C)ccc1OC,outcome,[1],inactive
same,outcome,[2],inactive
same,outcome,[3],inactive
same,outcome,[4],inactive
same,outcome,[5],inactive
CC(=O)CCCCn1c(=O)c2c(ncn2C)n(C)c1=O,outcome,[1],inactive
same,outcome,[2],inactive
same,outcome,[3],inactive
same,outcome,[4],inactive
same,outcome,[5],inactive
same,outcome,[6],inactive
same,outcome,[8],inactive
same,outcome,[9],inactive
same,outcome,[10],inactive
Cc1ccc(Cl)cc1N,outcome,[1],inactive
same,outcome,[2],inactive
same,outcome,[3],inactive
same,outcome,[4],inactive
same,outcome,[6],inactive
COc1ccc(CCN(C)CCCC(C#N)(c2ccc(OC)c(OC)c2)C(C)C)cc1OC (stereo unspecified),outcome,[1],inactive
same,outcome,[2],inactive
same,AC50,[3],39.2 µM (active)
same,outcome,[3],inactive
same,outcome,[5],inactive
same,outcome,[8],inactive
same,outcome,[9],inactive
same,outcome,[10],inactive
same,outcome,[11],inactive
same,outcome,[12],inactive
same,outcome,[13],inactive
same,outcome,[14],inactive
CN(C)CCOC(c1ccccc1)c1ccccc1 (tested in a mixture with another compound),outcome,[1],inactive
same,outcome,[2],inactive
same,outcome,[3],inactive
same,outcome,[5],inactive
